Test results from PubChem BioAssay (Tox21).
Where “and” joins values, the source holds several entries; their conditions need not be identical. Equal entries are not always repeated. Records with an inconclusive call do not appear. Where a call stands in place of a potency, no number is given. Some compounds were tested as several samples or in several runs, with calls that do not always agree. Calls of active or inactive are those of the source. Unless noted, calls come from the whole dose curve; as a rule, active = well fitted curve in the direction sought with a large enough effect in the repeat runs; inconclusive = weak or mixed curves; inactive = no such curve, though single readings can be large; an effect the other way counts as inactive or inconclusive.

Tests used:
[1] = qHTS assay to identify aromatase inhibitors - cell viability counter screen (AID 743084);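 note: cells stimulated with testosterone during compound exposure; nearly all actives have a fitted effect of over 55% in size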; note: potency is the fitted concentration of half-maximal effect
[2] = target: Aryl hydrocarbon receptor (Homo sapiens) (UniProt P35869); test: qHTS assay to identify small molecule that activate the aryl hydrocarbon receptor (AhR) signaling pathway (AID 743085); note: nearly all actives have a fitted effect of over 15% in size; note: potency is the fitted concentration of half-maximal effect;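 for activation: HG2L7.5c1 human HepG2 liver cells with stably integrated DRE-driven firefly reporter; series mostly up to about 70 µM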
Chain of Aryl hydrocarbon receptor (Homo sapiens) (P35869 whole entry, looked up): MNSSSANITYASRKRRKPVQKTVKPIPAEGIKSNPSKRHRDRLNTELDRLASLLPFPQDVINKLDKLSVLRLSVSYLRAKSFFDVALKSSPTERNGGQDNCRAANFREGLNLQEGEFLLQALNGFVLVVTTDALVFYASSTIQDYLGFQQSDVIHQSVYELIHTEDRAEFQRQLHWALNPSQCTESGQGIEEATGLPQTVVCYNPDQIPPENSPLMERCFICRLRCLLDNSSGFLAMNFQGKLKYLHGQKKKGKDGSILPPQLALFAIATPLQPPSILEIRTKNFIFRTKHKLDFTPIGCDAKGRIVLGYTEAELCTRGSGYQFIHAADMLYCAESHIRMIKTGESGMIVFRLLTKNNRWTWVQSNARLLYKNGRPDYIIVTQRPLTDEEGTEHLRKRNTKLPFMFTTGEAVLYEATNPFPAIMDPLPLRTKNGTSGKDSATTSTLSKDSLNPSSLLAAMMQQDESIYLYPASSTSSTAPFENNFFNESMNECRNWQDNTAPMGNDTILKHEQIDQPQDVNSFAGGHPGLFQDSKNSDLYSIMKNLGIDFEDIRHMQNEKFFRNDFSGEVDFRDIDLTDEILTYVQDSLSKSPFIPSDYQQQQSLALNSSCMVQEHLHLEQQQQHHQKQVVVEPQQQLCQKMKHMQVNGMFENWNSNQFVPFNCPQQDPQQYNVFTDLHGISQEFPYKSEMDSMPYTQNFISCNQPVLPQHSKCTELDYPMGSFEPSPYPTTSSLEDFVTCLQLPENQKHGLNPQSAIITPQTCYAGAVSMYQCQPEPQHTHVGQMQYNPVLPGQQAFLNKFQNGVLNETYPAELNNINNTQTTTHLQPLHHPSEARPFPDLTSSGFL
Procedure, shortened: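 Reporter assay in engineered HepG2 line HG2L7.5c1, whose plasmid carries twenty dioxin responsive elements upstream of firefly luciferase. Treatment lasted 24 h at 37C; ONE-Glo luminescence gauged induction.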

[3] = qHTS assay to identify small molecule that activate the aryl hydrocarbon receptor (AhR) signaling pathway - cell viability counter screen (AID 743086); note: nearly all actives have a fitted effect of over 45% in size; note: potency is the fitted concentration of half-maximal effect
Procedure, shortened: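 Cytotoxicity counter screen: CellTiter-Fluor signal (30 min, 37 C) in 4000 HepG2 cells/well carrying the DRE-luciferase reporter, following 24 h compound exposure at 37 C.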

[4] = target: Peroxisome proliferator-activated receptor gamma (Homo sapiens) (UniProt P37231); test: qHTS assay to identify small molecule agonists of the peroxisome proliferator-activated receptor gamma (PPARg) signaling pathway (AID 743094; active = well fitted activation curve with a large enough effect in the signal ratio in the repeat runs, not every such curve was filed as active; the % refers to the signal ratio)
Chain of Peroxisome proliferator-activated receptor gamma (Homo sapiens) (P37231 whole entry, looked up): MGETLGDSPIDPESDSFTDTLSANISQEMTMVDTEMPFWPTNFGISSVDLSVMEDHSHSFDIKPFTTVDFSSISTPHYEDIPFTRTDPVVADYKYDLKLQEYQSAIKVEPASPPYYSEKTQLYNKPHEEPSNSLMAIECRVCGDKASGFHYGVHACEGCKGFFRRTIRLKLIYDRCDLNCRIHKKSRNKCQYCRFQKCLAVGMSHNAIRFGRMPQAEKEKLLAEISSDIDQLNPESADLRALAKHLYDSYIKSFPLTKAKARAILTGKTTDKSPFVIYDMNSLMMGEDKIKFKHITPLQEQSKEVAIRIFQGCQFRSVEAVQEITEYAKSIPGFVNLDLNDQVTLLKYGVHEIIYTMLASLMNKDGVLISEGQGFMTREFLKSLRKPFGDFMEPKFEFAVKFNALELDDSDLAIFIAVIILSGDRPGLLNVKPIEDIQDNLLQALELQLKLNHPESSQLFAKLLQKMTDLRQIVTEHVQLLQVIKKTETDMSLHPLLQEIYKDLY
Procedure, shortened: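 Reporter activation was scored by fluorescence of cleaved LiveBLAzer B/G substrate (1 h, room temperature) in PPARg-bla HEK293H cells previously treated 17 h at 37C with DMSO-dissolved compounds.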

[5] = target: Peroxisome proliferator-activated receptor gamma (Homo sapiens) (UniProt P37231); test: qHTS assay to identify small molecule antagonists of the peroxisome proliferator-activated receptor gamma (PPARg) signaling pathway (AID 743191; calls by dose curve; note: series mostly up to about 63 µM; nearly all actives have a fitted effect of over 30% in size)
Procedure, shortened: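 Beta-lactamase reporter under UAS control in HEK293H PPARg-bla cells; compound treatment 17 h at 37C. Read-out: fluorescence intensity after 1 h room-temperature incubation with LiveBLAzer B/G FRET substrate.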

[6] = qHTS assay to identify small molecule antagonists of the peroxisome proliferator-activated receptor gamma (PPARg) signaling pathway - cell viability counter screen (AID 743194); settings: Potency: co-treated with 50 nM rosiglitazone unless noted; note: nearly all actives have a fitted effect of over 55% in size; note: potency is the fitted concentration of half-maximal effect
Procedure, shortened: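 Viability was measured as CellTiter-Glo luminescence in GeneBLAzer PPARg UAS-bla HEK293H cells. These cells had been exposed 17 h at 37 C to compounds together with rosiglitazone at 50 nM final, with the beta-lactamase readout taken in the same wells.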

[7] = qHTS assay for small molecule agonists of the antioxidant response element (ARE) signaling pathway (AID 743202; active = well fitted activation curve with a large enough effect in the signal ratio in the repeat runs, not every such curve was filed as active; the % refers to the signal ratio; note: potency is the fitted concentration of half-maximal effect)
Procedure, shortened: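 Beta-lactamase reporter activity, read as fluorescence intensity, reflects ARE/Nrf2 pathway induction in HepG2 cells after 16 h compound exposure at 37 C; substrate loading was 2 h at room temperature.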

[8] = qHTS assay for small molecule agonists of the antioxidant response element (ARE) signaling pathway - cell viability counter screen (AID 743203; calls by dose curve; note: nearly all actives have a fitted effect of over 55% in size; note: potency is the fitted concentration of half-maximal effect)
Procedure, shortened: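 Viability counter screen: stably transfected ARE-bla HepG2 line, 16 hrs compound exposure at 37C/5% CO2, ATP-based CellTiter-Glo luminescence measured in the reporter wells.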

[9] = qHTS assay for small molecule activators of the heat shock response signaling pathway - cell viability counter screen (AID 743209); note: nearly all actives have a fitted effect of over 50% in size; note: potency is the fitted concentration of half-maximal effect
Procedure, shortened: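 Viability of HSE-bla HeLa cells is measured with CellTiter-Glo in the wells already used for the reporter read. Compound exposure lasts 5 h at 37 C, and luminescence is read after 30 min at room temperature.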

[10] = qHTS assay for small molecule activators of the heat shock response signaling pathway (AID 743210; active = well fitted activation curve with a large enough effect in the signal ratio in the repeat runs, with a control signal flat, not every such curve was filed as active; the % refers to the signal ratio;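 note: HeLa cells with beta-lactamase reporter driven by heat shock elements; series mostly up to about 63 µM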)
Procedure, shortened: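 Fluorescence from a cleaved B/G FRET substrate (2.5 h, room temp) reports HSE-driven beta-lactamase in HeLa cells treated 5 h at 37 C with DMSO-dissolved compounds.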

| Structure (SMILES) | Potency [1] | Potency [2] | Potency [3] | Potency [4] | Potency [5] | Potency [6] | Potency [7] | Potency [8] | Potency [9] | Potency [10] |
| --- | --- | --- | --- | --- | --- | --- | --- | --- | --- | --- |
| CCC(CC)Nc1c([N+](=O)[O-])cc(C)c(C)c1[N+](=O)[O-] | inactive | inactive | inactive | inactive | inactive | inactive | inactive | inactive | inactive | inactive |
| CCCCCCOC(=O)c1ccccc1C(=O)OCCCCCC | inactive | inactive | inactive | inactive | inactive | inactive | inactive | inactive | inactive | inactive |
| COc1ccc(C=O)cc1 | inactive | inactive | inactive | inactive | inactive | inactive | inactive | inactive | inactive |  |
| CN(C)C(=O)Nc1ccc(Cl)cc1 | inactive | inactive | inactive | inactive |  | inactive | inactive | inactive | inactive |  |
| CC(C)(OOC(C)(C)c1ccccc1)c1ccccc1 | inactive | inactive | inactive | inactive |  | inactive | inactive | inactive | 48.3 µM (active) and inactive |  |
| c1ccc(N=Nc2ccccc2)cc1 | inactive | inactive | inactive | inactive |  | inactive | inactive | inactive | inactive |  |
| NNC(N)=S | 28.4 µM (active) and inactive | inactive and 19.3 µM (active) | inactive | inactive | inactive | inactive | inactive | inactive | 40.4 µM (active) and inactive |  |
| CCC(C)c1cc([N+](=O)[O-])cc([N+](=O)[O-])c1O (stereo not drawn) | inactive and 27.3 µM (active) | inactive | inactive and 13.7 µM (active) | inactive | inactive | inactive | inactive and 611 nM (active) | inactive and 969 nM (active) | inactive |  |
| CC(C)C(=O)OCC(C)(C)C(OC(=O)C(C)C)C(C)C (stereo not drawn) | inactive | inactive | inactive | inactive |  | 35 µM [setting not given] (active) | inactive | inactive | 24.8 µM (active) and inactive |  |
| NC(=S)Nc1ccccc1 | inactive | inactive | inactive | inactive | inactive | inactive | inactive | inactive | inactive | inactive |
| CCCCNC(=O)n1c(NC(=O)OC)nc2ccccc21 | inactive | 34.2 µM (active) and inactive | inactive | inactive | inactive | inactive | inactive | inactive | inactive | inactive |
| CCCCCCCCCCCOC(=O)c1ccccc1C(=O)OCCCCCCCCCCC | inactive | inactive | inactive | inactive |  | inactive | inactive | inactive | inactive |  |
| C=CCc1ccc(OC)cc1 | inactive | inactive | inactive | inactive |  | inactive | inactive | inactive | inactive |  |
| c1ccc(-c2cccc(-c3ccccc3)c2)cc1 | inactive | inactive and 61.1 µM (active) | inactive | inactive |  | inactive | inactive | inactive | inactive |  |
| CC(C)NC(C)C | inactive | inactive | inactive | inactive | inactive | inactive | inactive | inactive | inactive |  |
| CCC(=O)O[C@H]1CC[C@H]2[C@@H]3CCC4=CC(=O)CC[C@]4(C)[C@H]3CC[C@]12C | inactive | inactive | inactive | inactive |  | 49 µM [setting not given] (active) and inactive |  | 68.6 µM (active) and inactive | 54.9 µM (active) and inactive |  |
| C=CCN(CC=C)C(=O)C(Cl)Cl | inactive | inactive | inactive | inactive |  | inactive | inactive | inactive | inactive | inactive |
| CNC(=O)N(C)c1nnc(C(C)(C)C)s1 | inactive | inactive | inactive | inactive |  | inactive | inactive | inactive | inactive |  |
| Cc1ccc2c(c1N)C(=O)c1ccccc1C2=O | 43.3 µM (active) | 3.03 µM (active) and 4.33 µM (active) | 27.3 µM (active) | inactive |  | inactive |  | inactive | inactive | inactive |
| C=C(C)[C@H]1Cc2c(ccc3c2O[C@@H]2COc4cc(OC)c(OC)cc4[C@@H]2C3=O)O1 | 34.8 µM (active) and 34.4 µM (active) | inactive | inactive and 39.1 µM (active) and 21.7 µM (active) | inactive |  | inactive | 0.0077 µM (active) | 15.6 µM (active) and 3.86 µM (active) and 3.76 µM (active) | inactive | inactive |
| C[C@]12CCC(=O)C(O)=C1CC[C@@H]1[C@@H]2CC[C@]2(C)C(=O)CC[C@@H]12 | inactive | inactive | inactive | inactive |  | inactive |  | inactive | inactive | inactive |
| O=P(Oc1ccccc1)(Oc1ccccc1)Oc1ccccc1 | inactive | inactive | inactive | inactive |  |  | inactive | inactive | inactive | inactive |
| CCCCC(CC)COC(=O)Cl (stereo not drawn) | inactive | inactive | inactive | inactive |  | inactive | inactive | inactive | inactive | inactive |
